Active and inactive are the calls of the source. Cut-off read from the data, not from the text of the source, unless noted: active = inhibition above about 30%; inactive = the rest.
Tests used:
[1] = target: Nuclear receptor coactivator 3 (Homo sapiens) (UniProt Q9Y6Q9); experiment: SRC3 coactivator transcriptional activity inhibitors, confirmation, cell-based, luminescence, quadruplicate (AID 588792;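 active = mean inhibition over 43.08%, the solvent-only control mean plus 3 SD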;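 note: 0% = DMSO treated cells and 100% = gossypol at 36 µM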); settings: HEK293 GAL4-SRC3 luciferase reporter, at 3.6 µM, stronger effect = higher value
Nuclear receptor coactivator 3 (Homo sapiens), sequence (Q9Y6Q9 whole entry, looked up, the tested form may be a part): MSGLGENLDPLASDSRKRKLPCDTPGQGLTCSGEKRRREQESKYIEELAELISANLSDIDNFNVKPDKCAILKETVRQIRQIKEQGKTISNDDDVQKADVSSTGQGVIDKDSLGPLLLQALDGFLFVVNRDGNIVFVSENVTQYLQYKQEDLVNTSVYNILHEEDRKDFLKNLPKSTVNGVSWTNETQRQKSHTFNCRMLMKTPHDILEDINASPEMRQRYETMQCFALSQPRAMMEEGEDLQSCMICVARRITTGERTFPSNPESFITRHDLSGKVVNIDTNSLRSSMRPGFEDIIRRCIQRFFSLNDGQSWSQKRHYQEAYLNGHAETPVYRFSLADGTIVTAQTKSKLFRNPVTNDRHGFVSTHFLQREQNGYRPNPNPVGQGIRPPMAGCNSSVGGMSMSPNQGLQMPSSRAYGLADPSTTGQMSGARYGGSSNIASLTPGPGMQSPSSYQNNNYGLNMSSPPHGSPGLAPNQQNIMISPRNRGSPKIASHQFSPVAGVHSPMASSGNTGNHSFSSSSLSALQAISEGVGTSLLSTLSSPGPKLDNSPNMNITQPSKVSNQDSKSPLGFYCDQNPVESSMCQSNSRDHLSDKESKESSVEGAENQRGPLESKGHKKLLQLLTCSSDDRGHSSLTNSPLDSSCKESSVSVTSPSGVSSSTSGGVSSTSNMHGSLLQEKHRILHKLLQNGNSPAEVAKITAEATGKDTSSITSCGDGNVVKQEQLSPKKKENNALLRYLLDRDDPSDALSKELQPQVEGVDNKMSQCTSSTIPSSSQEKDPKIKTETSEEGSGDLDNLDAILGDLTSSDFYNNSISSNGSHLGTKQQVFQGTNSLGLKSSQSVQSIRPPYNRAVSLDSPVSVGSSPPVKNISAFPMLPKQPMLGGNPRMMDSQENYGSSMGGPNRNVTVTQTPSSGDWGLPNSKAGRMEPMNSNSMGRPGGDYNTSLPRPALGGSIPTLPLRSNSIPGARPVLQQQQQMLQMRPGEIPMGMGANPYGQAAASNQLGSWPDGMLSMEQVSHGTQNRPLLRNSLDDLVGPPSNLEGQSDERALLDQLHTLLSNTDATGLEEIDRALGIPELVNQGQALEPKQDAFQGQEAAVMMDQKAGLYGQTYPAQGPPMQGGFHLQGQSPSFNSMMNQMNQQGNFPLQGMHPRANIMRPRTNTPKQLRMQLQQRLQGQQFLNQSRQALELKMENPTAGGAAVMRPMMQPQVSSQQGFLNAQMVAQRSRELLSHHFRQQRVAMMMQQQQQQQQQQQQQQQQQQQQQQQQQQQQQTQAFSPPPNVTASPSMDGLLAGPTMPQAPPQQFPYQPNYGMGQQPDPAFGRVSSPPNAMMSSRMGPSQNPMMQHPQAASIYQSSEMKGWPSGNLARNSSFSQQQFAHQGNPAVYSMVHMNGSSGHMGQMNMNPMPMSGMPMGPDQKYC

[2] = system: transactivating tegument protein VP16 (Human herpesvirus 1), Gal4-VP16 luciferase reporter; experiment: VP16 transactivation inhibitors, counter-screen for SRC3 inhibitor project, cell-based, luminescence, high throughput (AID 588794); settings: mammalian cells, VP16-driven luciferase reporter luminescence; at 3.6 µM; stronger effect = higher value
[3] = target: Nuclear receptor coactivator 1 (Homo sapiens) (UniProt Q15788); experiment: SRC1 coactivator transcriptional activity inhibitors, confirmation, cell-based, luminescence, quadruplicate (AID 588820;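 active = mean inhibition above 46.68%, the untreated control wells mean plus 3 SD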;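 note: 0% = DMSO wells and 100% = gossypol 36 µM treated wells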); settings: HEK293 GAL4-SRC1 luciferase reporter, at 3.6 µM, stronger effect = higher value
Nuclear receptor coactivator 1 (Homo sapiens), sequence (Q15788 whole entry, looked up, the tested form may be a part): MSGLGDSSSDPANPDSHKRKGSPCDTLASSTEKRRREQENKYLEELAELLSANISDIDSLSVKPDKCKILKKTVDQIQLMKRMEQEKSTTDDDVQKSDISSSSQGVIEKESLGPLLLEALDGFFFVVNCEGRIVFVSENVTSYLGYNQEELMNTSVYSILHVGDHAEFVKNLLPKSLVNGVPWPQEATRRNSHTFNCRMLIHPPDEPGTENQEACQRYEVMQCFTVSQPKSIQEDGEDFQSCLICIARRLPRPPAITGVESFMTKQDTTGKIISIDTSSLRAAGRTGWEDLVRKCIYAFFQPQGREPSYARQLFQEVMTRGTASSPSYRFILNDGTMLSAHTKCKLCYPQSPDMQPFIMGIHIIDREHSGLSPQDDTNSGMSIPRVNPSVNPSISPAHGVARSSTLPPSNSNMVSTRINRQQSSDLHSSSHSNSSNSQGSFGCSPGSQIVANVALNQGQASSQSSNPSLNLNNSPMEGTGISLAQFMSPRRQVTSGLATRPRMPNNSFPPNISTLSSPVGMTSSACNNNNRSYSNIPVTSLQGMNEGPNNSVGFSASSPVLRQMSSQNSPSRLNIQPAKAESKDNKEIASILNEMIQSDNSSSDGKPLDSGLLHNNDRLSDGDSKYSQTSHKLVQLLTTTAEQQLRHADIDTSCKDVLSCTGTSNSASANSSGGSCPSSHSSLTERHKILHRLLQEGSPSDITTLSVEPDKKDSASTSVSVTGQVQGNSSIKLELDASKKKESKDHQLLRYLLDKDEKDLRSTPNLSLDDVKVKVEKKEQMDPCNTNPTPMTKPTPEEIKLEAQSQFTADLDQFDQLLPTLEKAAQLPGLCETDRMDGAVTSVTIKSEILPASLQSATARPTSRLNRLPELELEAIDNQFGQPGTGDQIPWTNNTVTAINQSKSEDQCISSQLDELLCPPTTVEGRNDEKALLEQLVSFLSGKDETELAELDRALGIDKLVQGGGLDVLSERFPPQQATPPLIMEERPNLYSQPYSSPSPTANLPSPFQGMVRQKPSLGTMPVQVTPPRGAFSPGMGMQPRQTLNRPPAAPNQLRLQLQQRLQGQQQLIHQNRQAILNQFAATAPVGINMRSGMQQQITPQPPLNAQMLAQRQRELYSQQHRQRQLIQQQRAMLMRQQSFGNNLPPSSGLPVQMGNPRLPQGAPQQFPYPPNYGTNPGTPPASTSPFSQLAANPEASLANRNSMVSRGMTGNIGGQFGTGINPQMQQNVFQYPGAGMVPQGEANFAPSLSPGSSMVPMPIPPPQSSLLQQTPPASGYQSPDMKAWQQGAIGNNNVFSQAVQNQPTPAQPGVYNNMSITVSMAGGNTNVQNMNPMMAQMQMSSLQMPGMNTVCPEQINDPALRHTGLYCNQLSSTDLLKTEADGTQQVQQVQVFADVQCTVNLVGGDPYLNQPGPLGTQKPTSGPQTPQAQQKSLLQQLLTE

[4] = VP16 transactivation inhibitors, counter-screen for SRC1 inhibitor project, cell-based, luminescence, high throughput (AID 588824; in the data active = inhibition above about 25%); settings: cell-based VP16 transactivation luciferase luminescence; at 3.6 µM; stronger effect = higher value
[5] = StAR promoter reporter inhibitors, counter-screen for LRH-1 inverse agonist project, cell-based, luminescence, high throughput (AID 651611; in the data active = inhibition above about 28%); settings: StAR promoter luciferase reporter counterscreen, at 3.6 µM, stronger effect = higher value
[6] = target: Nuclear receptor subfamily 5 group A member 2 (Homo sapiens) (UniProt O00482); experiment: LRH-1 (NR5A2) inverse agonists, retest, confirmation, cell-based, luminescence (AID 651613; in the data active = inhibition above about 42%;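 note: HEK293T cells co-transfected with LRH-1 and StAR promoter luciferase reporter; 0% = vehicle wells and 100% = parental cells lacking receptor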); settings: cell-based LRH-1 luciferase reporter, inverse agonism; at 3.6 µM; stronger effect = higher value
Nuclear receptor subfamily 5 group A member 2 (Homo sapiens), sequence (O00482 whole entry, looked up): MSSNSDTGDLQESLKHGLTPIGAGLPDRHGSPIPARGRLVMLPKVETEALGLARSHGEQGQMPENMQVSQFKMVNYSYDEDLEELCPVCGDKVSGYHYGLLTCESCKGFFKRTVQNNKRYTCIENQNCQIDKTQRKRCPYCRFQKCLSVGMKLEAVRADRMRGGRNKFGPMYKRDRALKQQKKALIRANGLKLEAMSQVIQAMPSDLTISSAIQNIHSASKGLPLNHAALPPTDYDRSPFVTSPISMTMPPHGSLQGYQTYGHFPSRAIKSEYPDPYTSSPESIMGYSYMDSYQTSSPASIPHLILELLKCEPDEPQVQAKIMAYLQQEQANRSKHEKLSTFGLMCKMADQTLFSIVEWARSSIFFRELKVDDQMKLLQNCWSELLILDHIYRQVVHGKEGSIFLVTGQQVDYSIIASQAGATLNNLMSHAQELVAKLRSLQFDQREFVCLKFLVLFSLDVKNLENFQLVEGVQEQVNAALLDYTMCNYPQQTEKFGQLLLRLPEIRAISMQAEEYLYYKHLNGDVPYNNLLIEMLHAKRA

[7] = target: Steroidogenic factor 1 (Homo sapiens) (UniProt Q13285); experiment: SF1 (NR5A1) inverse agonists, counter-screen for LRH-1 inverse agonist project, cell-based, luminescence, high throughput (AID 651614; in the data active = inhibition above about 44%;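 note: cells cotransfected with StAR promoter reporter and SF1 expression vector; 0% = vehicle on cells with receptor and 100% = vehicle on cells lacking receptor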); settings: cell-based SF1 luciferase reporter, at 3.6 µM, stronger effect = higher value
Steroidogenic factor 1 (Homo sapiens), sequence (Q13285 whole entry, looked up, the tested form may be a part): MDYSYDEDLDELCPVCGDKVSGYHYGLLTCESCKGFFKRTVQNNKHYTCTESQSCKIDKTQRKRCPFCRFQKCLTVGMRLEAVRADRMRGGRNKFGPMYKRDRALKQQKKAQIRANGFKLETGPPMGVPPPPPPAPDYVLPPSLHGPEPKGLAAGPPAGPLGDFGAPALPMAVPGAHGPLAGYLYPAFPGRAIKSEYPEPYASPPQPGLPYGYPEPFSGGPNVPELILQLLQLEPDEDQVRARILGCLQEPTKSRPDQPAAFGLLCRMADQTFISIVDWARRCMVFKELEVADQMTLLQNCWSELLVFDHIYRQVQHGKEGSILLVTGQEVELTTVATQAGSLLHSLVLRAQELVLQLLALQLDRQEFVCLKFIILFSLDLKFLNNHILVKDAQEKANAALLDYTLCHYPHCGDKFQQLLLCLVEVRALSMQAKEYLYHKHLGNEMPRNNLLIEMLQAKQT

[8] = VP16 transactivation reporter inhibitors, counter-screen for LRH-1 inverse agonist project, cell-based, luminescence, high throughput (AID 651615; in the data active = inhibition above about 33%); settings: Gal4-VP16 luciferase reporter cells, at 3.6 µM, stronger effect = higher value

Measured: inhibition

Cc1ccc(-c2cc(-c3ccc(C)cc3)[n+](C)o2)cc1
inactive: [3] -3.35% | [5] 27.6%
active: [1] 62.4% | [2] 47.2% | [4] 47.1% | [6] 78.7% | [7] 65.7% | [8] 67.3%

CCC(C)C(NC(=O)CCCNC(=O)CCC(=O)OC1O[C@H]2OC3(C)CC[C@H]4[C@H](C)CCC(C1C)C24OO3)C(=O)O (stereo partly specified)
active: [1] 52.4% | [2] 77.5% | [4] 76.4% | [5] 71.9% | [6] 101% | [7] 89.8% | [8] 82.9%
inactive: [3] 45%

CCOc1ccc(-c2c(C)n(-c3ccc(OCC)cc3)c3[n+]2CCCCC3)cc1
active: [1] 96.3% | [2] 89% | [3] 74% | [4] 87.2%

CC[C@@H](O)C[C@H]1CCC[C@@]2(C[C@@H]3OC(=O)/C=C/[C@@](C)(O)[C@@H](O)[C@H](C)[C@@H](O)[C@H](OC4CCC(N(C)C)C(C)O4)[C@@H](O)[C@](C)(O)CCCCC/C=C/[C@@H]4CC(C)(C)O[C@@]4(O)C[C@H](O2)[C@H]3C)O1 (stereo partly specified)
active: [1] 76.5% | [2] 85.9% | [3] 62.5% | [4] 85% | [5] 79.8% | [6] 105% | [7] 94% | [8] 87.9%

O=c1[nH]c2ccccc2n1C1CCN(C(c2cc3ccccc3o2)c2nnnn2Cc2ccccc2)CC1 (stereo unspecified)
inactive: [2] 9.7% | [3] -16% | [4] 11.7%
active: [1] 59.9%

COc1ccc(-c2cc(-c3ccccc3)[n+](C)c(-c3ccccc3)c2)cc1
inactive: [1] 35.9% | [3] 34.3%
active: [2] 57.7% | [4] 51.3% | [5] 60.2% | [6] 96% | [7] 84.5% | [8] 77.1%

Cc1ccc(C[n+]2c(-c3ccc(C)cc3)cc(-c3ccc(C)cc3)cc2-c2ccc(C)cc2)cc1
active: [1] 91.3% | [2] 87.9% | [4] 84.7%
inactive: [3] 44.1%

COc1cccc(C(c2nnnn2-c2ccc3c(c2)OCCO3)N2CCC(n3c(=O)[nH]c4ccccc43)CC2)c1OC (stereo unspecified)
inactive: [1] 26.6% | [3] -22.4% | [4] 24.7%
active: [2] 35.9%

CC(C)c1oc(=O)cc2c1[C@@H](O)[C@H]1OC(=O)[C@@]3(C)CC[C@@H](O)[C@@]2(C)C13 (stereo partly specified)
active: [5] 71.4% | [6] 86.2% | [7] 72.3% | [8] 53.6%
inactive: [1] 40.9% | [2] 7.55% | [3] -2.23% | [4] 10%

Reference: PubChem BioAssay
